Sampled rows, rich in hits. Any-hit rate of the full collection: about 3.5%.
mHTT-CaM PPI inh = mHTT-calmodulin interaction abrogation | 3.6% of 190,000 active | AlphaScreen His-mHTT/GST-CaM binding, luminescence | inhibition, % at 15 µM | P42858;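 note: 0% = both proteins with DMSO and 100% = one protein alone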
Pf apPOL block = Pf-apPOL DNA polymerase inhibition; Recombinant Pf-apPOL, molecular beacon fluorescence, 1.5 h; 0.25% of 210,000 active; inhibition, % at 10 µM; AID 1794808
An asterisk follows results filed as active; i = inactive; nt = not tested or not shown; ! = repeats disagree. Cut-off read from the data, not from the text of the source: active = inhibition above about 50%; inactive = the rest.

SMILES | mHTT-CaM PPI inh | Pf apPOL block
Cc1nc2ccc(NC(=O)N3CCCC3)cc2nc1C | 0 | 1
COc1cccc(OC)c1OCC(O)CN1CCN(c2cc(Cl)ccc2C)CC1 (stereo not drawn) | 64* | 1
O=C(c1ccco1)N1CCCC2(CC(c3cccc(Cl)c3)=CO2)C1 (stereo not drawn) | 90* | -4
CCn1cc2c(n1)-c1c(oc(C(=O)N3CCCC3)c1C)CC2 | 6 | -5
COc1cc2c(cc1OC)C(C(=O)NCCc1cccc(C)c1)C1c3ccccc3CCN1C2=O (stereo not drawn) | 89* | -1
Cc1cc2c(c(=O)[nH]1)C(=O)O/C2=C\c1ccc2c(c1)OCO2 | -2 | -12
O=[N+]([O-])c1cc([N+](=O)[O-])c2cc(-c3ccco3)[nH]c2c1 | 53* | nt
COc1ccc(C(=O)c2ccc(N3CCCC3)c([N+](=O)[O-])c2)cc1 | 13 | -13
CCOc1ccccc1NC(=O)C(=O)NCc1ccc(CC)cc1 | -9 | 20
Cc1ccccc1CNC(=O)c1csc(-c2ccc(C)n2C)n1 | 82* | 2
COc1ccc(/C(N)=N/OC(=O)CC(c2ccccc2)c2ccccc2)cc1OC | i | 1
CC(C)Cc1ccc(C(=O)C=Cc2cccc([N+](=O)[O-])c2)cc1 | nt | 1
COc1ccc(Cl)cc1C(=O)N1CCN(C2=NN=C(c3cccs3)CS2)CC1 | 68* | 5
Cc1cccc(-c2cc3n(n2)CCCN(C(=O)COc2ccc(Cl)cc2)C3)c1 | 83* | 3
Cc1cc(Cl)ccc1OCc1nc(-c2cccc([N+](=O)[O-])c2)no1 | -1 | -5
COc1ccc(OC(NC(=O)/C=C/c2ccccc2)C(Cl)(Cl)Cl)cc1 (stereo not drawn) | 51* | 1
O=C(Cc1c[nH]c2ncccc12)NCc1ccccc1 | 1 | -1
COc1cc(OC)cc(C(=O)N2CCCC3(C2)Nc2ccccc2NC3=NC(C)(C)C)c1 (stereo not drawn) | 21 | 4
O=C1CSC(c2ccc([N+](=O)[O-])cc2)N1c1ccc(Oc2ccccc2)cc1 (stereo not drawn) | 75* | -2
CC(C)(C)C(=O)N1CCCC(c2ccnc(Nc3cccc(F)c3)n2)C1 (stereo not drawn) | 78* | -3
O=C1NCCCn2cc(S(=O)(=O)Nc3cccc(F)c3)cc21 | -8 | 4
O=C(NC1CC(O)C(CO)C1)C1CCCC1 (stereo not drawn) | -3 | 0
CSc1ccc(NC(=O)N2CC3CC2CC3NS(=O)(=O)c2ccccc2)cc1 (stereo not drawn) | 15 | 2
O=C(Cc1nc(-c2ccccn2)n[nH]1)NC1CC1 | 100* | -12
O=S(=O)(Nc1ccc2c(c1)OCCO2)c1ccc2ccccc2c1 | -4 | nt
SMILES | mHTT-CaM PPI inh | Pf apPOL block
CC(=O)N1N=C(c2ccccc2)CC1c1ccc(N(C)C)cc1 (stereo not drawn) | 19 | -7
CCCNC(=O)c1cc(C)nc2ccc(Cl)cc12 | 2 | -3
COc1cc([N+](=O)[O-])cc2c1NC(c1ccc(Br)cc1)C1CC=CC21 (stereo not drawn) | 33 | -1
COc1ccc(CN2CCc3nc(N4CCN(c5cccc(OC)c5)CC4)ncc3C2)cc1 | 74* | 2
CS(=O)(=O)N(CC(=O)Nc1ccc(F)c(Cl)c1)c1ccccc1F | 2 | -6
COc1c(C(C)C)cc(NC(C)=O)cc1C(C)C | -1 | -3
O=[N+]([O-])C(/C=C(\Cl)[N+](=O)[O-])=C1N(c2ccccc2)CCN1c1ccccc1 | 30 | -4
Cc1ccc(S(=O)(=O)Nc2cccc(C(=O)Nc3nnc(-c4cccs4)o3)c2)cc1 | 82* | -237
Cc1ccc(NC(=O)C(NC(=O)C2CCCCC2)C23CC4CC(CC(C4)C2)C3)cc1 (stereo not drawn) | 2 | 0
CCOc1cc(/C=C2/C(=O)ON=C2C)ccc1OCc1ccc(Cl)cc1 | -5 | -7
COc1cc(CN2COc3ccc4c(c3C2)OC(=Cc2ccco2)C4=O)cc(OC)c1OC | 51* | -19
CCCCCCN1C[C@@H](n2cc(C3CC3)nn2)[C@H](O)C[C@@H]1c1ccc(OC)cc1 | 36 | 0
CCN(CC)c1ccc(Nc2nc(-c3ccccn3)cs2)cc1 | 100* | -4
Cc1ccc(Cl)cc1N1CCN(C(=O)c2ccc(Cn3cncn3)cc2)CC1 | 89* | -4
O=C1Nc2ccc(Br)cc2/C1=C/c1ccc(Br)cc1 | 35 | 2
O=[N+]([O-])c1ccc(C2Nc3ccc(F)cc3C3C=CCC32)cc1 (stereo not drawn) | 91* | -29
COCc1nn(CC2CC2)c2c1CN(C(=O)C1CCCC1)CC2 | 3 | 3
Cc1ccc2oc(-c3cc(NC(=O)c4cccc([N+](=O)[O-])c4)ccc3O)nc2c1 | 6 | -4

Screens from PubChem.
